Results as given in ChEMBL document CHEMBL1157539, “Thousands of chemical starting points for antimalarial lead identification” (Nature, 2010).

test system: Plasmodium falciparum; experiment: GSK_TCMDC: Inhibition of Plasmodium falciparum 3D7 in whole red blood cells, using parasite LDH activity as an index of growth. Test compounds present at 2uM; assay type: functional

Structure (SMILES) | Inhibition
CC(C)c1ccc(NC(=O)Nc2ccc(CCNCCCc3ccccc3)cc2)cc1 | 100%
COc1ccc(C(=O)CC(=O)c2ccc(OC)cc2OC)c(OC)c1 | 98%
CC(C)(C)c1ccc(CNCCOc2ccc(Nc3nnc(-c4ccc(-c5ncc[nH]5)cc4)o3)c3ccccc23)cc1.O=C(O)C(F)(F)F | 100%
CCCCCCCN1CC[C@@H](CCCc2ccnc3ccc(OCCCCN/C(N)=N/O)cc23)[C@@H](CC)C1.O=C(O)C(=O)O | 90%
O=C(NC1CCC1)C1CCN(C(c2ccc(Cl)cc2)c2ccc(Cl)cc2)CC1 | 95%
COc1ccccc1-c1csc(C(=O)NC2CCCCN(Cc3ccc(C(C)(C)C)cc3)C2)c1.O=C(O)C(F)(F)F (centres undefined) | 99%
O=C(NC1CCCCN(Cc2ccc3c(c2)OCCO3)C1)c1cc(-c2ccccc2F)cs1.O=C(O)C(F)(F)F (centres undefined) | 92%
CCCCCCn1c(Sc2ccc(C#N)c([N+](=O)[O-])c2)nnc1-c1cccc(Cl)c1 | 96%
CCN(CC)CCN(Cc1ccc(-c2ccc(C(F)(F)F)cc2)cc1)C(=O)c1ccc(-c2ccc(NC(=O)OC)cc2C)cc1 | 93%
CCCc1cc(Cc2cnc(N)nc2N)ccc1OCCCCCC(=O)O.Cl | 97%
COc1ccccc1C1CCN(C2CCC(NC(=O)c3cc4ccccc4[nH]3)CC2)CC1 (centres undefined) | 88%
CCOc1cc2c(cc1OCC)C(c1cc(OC)c(O)cc1Cl)NCC2 (centres undefined) | 100%
CC(Oc1cccc(Cl)c1)C(=O)N1CCc2ccccc21 (centres undefined) | 94%
COc1ccccc1C1CCN(C2CCC(NC(=O)/C=C/c3ccc(OC(F)(F)F)cc3)CC2)CC1 (centres undefined) | 82%
